Experimental data taken from PubChem BioAssay (EPA / NIEHS).
Inconclusive results are not listed. Activity calls are given as the source filed them. How the source made its calls, unless noted: active means hit-call score of the fitted dose curve at least 0.9, where 1 is the maximum; inactive means score below 0.9.

Experiments:
[1] = biological target: human RAR-related Orphan Receptor gamma (RORg), RORC (gene 6097) (UniProt P51449); test: ATG_RORg_TRANS: Attagene TRANS-FACTORIAL HepG2 Assay for human RAR-related Orphan Receptor gamma (RORg) (AID 2283011; active means hit-call score of the fitted dose curve at least 0.9, where 1 is the maximum)
Method in brief: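 Transient MRTU transfection of HepG2 (TRANS format, exogenous NR-Gal4 chimera). 24 h dosing. Total RNA → oligo(dT) RT → PCR → 6-FAM labelling → HpaI cut → CE. Gain vs DMSO.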

[2] = biological target: human Retinoid X Receptor beta (RXRb), RXRB (gene 6257) (UniProt P28702); test: ATG_RXRb_TRANS: Attagene TRANS-FACTORIAL HepG2 Assay for human Retinoid X Receptor beta (RXRb) (AID 2283013; active means hit-call score of the fitted dose curve at least 0.9, where 1 is the maximum)
Method in brief: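 Transfect HepG2 with GAL4-UAS multi-reporter constructs (chimeric NR-Gal4, TRANS format); dose compound 24 h; isolate RNA, RT-PCR, FAM primer extension, HpaI digest; quantify by capillary electrophoresis; positive direction vs DMSO.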

[3] = biological target: human Thyroid Receptor alpha (THRa1), THRA (gene 7067) (UniProt P10827); test: ATG_THRa1_TRANS: Attagene TRANS-FACTORIAL HepG2 Assay for human Thyroid Receptor alpha (THRa1) (AID 2283014; active means hit-call score of the fitted dose curve at least 0.9, where 1 is the maximum)
Method in brief: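 Transient HepG2 transfection, NR-Gal4 chimera driving GAL4-UAS reporters; 24 h compound exposure; total RNA, oligo(dT) RT, PCR, fluorescent primer extension, capillary electrophoresis. Upward direction vs DMSO control.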

[4] = read-out: E-selectin (Homo sapiens) (UniProt P16581); test: BSK_3C_Eselectin: BioMAP Diversity Plus: 3C Assay for Eselectin Biomarker Activity (AID 2283015); details: primary human endothelial cells (HUVEC); actives raise or lower the signal
Method in brief: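 HUVEC, 3C stimulation; compound exposure 24 h; E-selectin by ELISA; gain- or loss-of-signal fitted bidirectionally vs DMSO baseline.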

[5] = read-out: Interleukin-1 alpha (IL1a), IL1A (gene 3552); test: BSK_BE3C_IL1a: BioMAP Diversity Plus: BE3C Assay for Interleukin-1 alpha (IL1a) Biomarker Activity (AID 2283016); details: primary human bronchial epithelial cells; actives raise or lower the signal
Method in brief: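 BE3C primary human bronchial epithelium; cpd 24 h; IL-1a by ELISA; bidirectional fit vs DMSO; parallel SRB (0.1% SRB, 10% TCA fix, 560 nm) for cytotoxicity.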

[6] = read-out: Monocyte Chemoattractant Protein-1 (MCP1), CCL2 (gene 6347); test: BSK_3C_MCP1: BioMAP Diversity Plus: 3C Assay for Monocyte Chemoattractant Protein-1 (MCP1) Biomarker Activity (AID 2283017); details: primary human endothelial cells (HUVEC); actives raise or lower the signal
Method in brief: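 HUVEC, 3C system; 24 h chemical exposure; MCP-1 by ELISA; bidirectional curve fit vs DMSO baseline.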

[7] = read-out: Monocyte Chemoattractant Protein-1 (MCP1), CCL2 (gene 6347); test: BSK_4H_MCP1: BioMAP Diversity Plus: 4H Assay for Monocyte Chemoattractant Protein-1 (MCP1) Biomarker Activity (AID 2283018); details: primary human endothelial cells (HUVEC); actives raise or lower the signal
Method in brief: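 ELISA read-out of MCP-1 from human vascular endothelial primary cells taken at 24 hours after compound exposure. Activity was fitted in both directions relative to DMSO, which served as negative control.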

[8] = read-out: Human Leukocyte Antigen - DR isotype (HLADR), HLA-DRA (gene 3122); test: BSK_3C_HLADR: BioMAP Diversity Plus: 3C Assay for Human Leukocyte Antigen - DR isotype (HLADR) Biomarker Activity (AID 2283019); details: primary human endothelial cells (HUVEC); actives raise or lower the signal
Method in brief: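 HUVEC, 3C stimulation, 24 h post-dose; HLA-DR by ELISA; bidirectional curve fit vs DMSO baseline; gain or loss of signal scored.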

[9] = read-out: Interleukin-8 (IL8), CXCL8 (gene 3576); test: BSK_3C_IL8: BioMAP Diversity Plus: 3C Assay for Interleukin-8 (IL8) Biomarker Activity (AID 2283020); details: primary human endothelial cells (HUVEC); actives raise or lower the signal
Method in brief: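 ELISA read-out of IL-8 from human umbilical vein endothelium, measured 24 h after chemical dosing. Activity is expressed relative to DMSO negative control, with both increases and decreases fitted.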

[10] = read-out: Monokine induced gamma interferon (MIG), CXCL9 (gene 4283); test: BSK_3C_MIG: BioMAP Diversity Plus: 3C Assay for Monokine induced gamma interferon (MIG) Biomarker Activity (AID 2283021); details: primary human endothelial cells (HUVEC); actives raise or lower the signal;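 on AC50: MIG protein level measured by immunoassay in the treated endothelial cultures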
Method in brief: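 Read-out is ELISA detection of MIG on human umbilical vein endothelial cells, taken 24 h after dosing. Gain or loss of signal was scored relative to DMSO controls using bidirectional curve fitting.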

[11] = biological target: human Vitamin D Receptor (VDR), VDR (gene 7421) (UniProt P11473); test: ATG_VDR_TRANS: Attagene TRANS-FACTORIAL HepG2 Assay for human Vitamin D Receptor (VDR) (AID 2283022; active means hit-call score of the fitted dose curve at least 0.9, where 1 is the maximum)
Method in brief: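 RT-PCR/capillary electrophoresis read-out of reporter mRNA induction in transiently transfected HepG2; 24 h dosing; chimeric NR-Gal4 (TRANS format); gain-of-signal fit against DMSO baseline.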

[12] = BSK_3C_SRB: Viability Assessment in the BioMAP Diversity Plus: 3C Assay (AID 2283023); details: primary human endothelial cells (HUVEC);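 further: fitted both ways against DMSO so a hit may be signal rise or drop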
Method in brief: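 HUVEC, 24 h post-dose; 10% TCA fix, 0.1% SRB stain, A560 nm. Bidirectional curve fit vs DMSO negative control.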

[13] = BSK_3C_Vis: BioMAP Diversity Plus: 3C Assay for Morphology Visualization (AID 2283025); details: primary human endothelial cells (HUVEC);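 further: fitted both ways so gain or loss versus DMSO counts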;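 on AC50: light microscopy image of cell morphology used as background control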
Method in brief: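 Chemicals were added to primary human umbilical vein endothelium, cells were incubated 24 h, and morphology was then visualized by light microscopy. Gain or loss of signal was fitted bidirectionally relative to DMSO.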

[14] = read-out: Pselectin, SELP (gene 6403); test: BSK_4H_Pselectin: BioMAP Diversity Plus: 4H Assay for Pselectin Biomarker Activity (AID 2283026); details: primary human endothelial cells (HUVEC); actives raise or lower the signal
Method in brief: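 ELISA read-out of P-selectin on human umbilical vein endothelium after 24 h of dosing. Values derive from bidirectional fitting relative to DMSO. Parallel SRB protein staining flagged overt cytotoxicity.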

[15] = BSK_4H_SRB: Viability Assessment in the BioMAP Diversity Plus: 4H Assay (AID 2283027); details: primary human endothelial cells (HUVEC);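 further: cells exposed to compound for 24 h before staining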;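 on AC50: curves fitted both ways versus DMSO so AC50 may be loss or gain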
Method in brief: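 Human umbilical vein endothelial cells were dosed with chemical and, after 24 h, fixed with 10% TCA, stained with 0.1% sulforhodamine B, and read at 560 nm to give total protein as a cytotoxicity measure. Bidirectional fitting relative to DMSO control.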

[16] = BSK_BE3C_SRB: Viability Assessment in the BioMAP Diversity Plus: BE3C Assay (AID 2283028); details: primary human bronchial epithelial cells
Method in brief: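 Primary human bronchial epithelium; chemical dosing, 24 h; 10% TCA fix, 0.1% SRB stain, A560; bidirectional fit vs DMSO baseline.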

[17] = read-out: Thrombomodulin, THBD (gene 7056); test: BSK_3C_Thrombomodulin: BioMAP Diversity Plus: 3C Assay for Thrombomodulin Biomarker Activity (AID 2283029); details: primary human endothelial cells (HUVEC); actives raise or lower the signal
Method in brief: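 Read-out is ELISA of thrombomodulin on human umbilical vein endothelium 24 h after chemical dosing. Gain or loss of signal is scored relative to DMSO. Overt cytotoxicity is checked in parallel cultures by sulforhodamine B staining.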

[18] = read-out: Urokinase-type plasminogen activator receptor (uPAR), PLAUR (gene 5329); test: BSK_4H_uPAR: BioMAP Diversity Plus: 4H Assay for Urokinase-type plasminogen activator receptor (uPAR) Biomarker Activity (AID 2283030); details: primary human endothelial cells (HUVEC); actives raise or lower the signal
Method in brief: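 HUVEC, 24 h post-dose; uPAR by ELISA; bidirectional fit vs DMSO baseline.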

[19] = biological target: Retinoic acid receptor RXR-alpha (Homo sapiens) (UniProt P19793); test: ATG_RXRa_TRANS: Attagene TRANS-FACTORIAL HepG2 Assay for human Retinoid X Receptor alpha (RXRa) (AID 2283012; active means hit-call score of the fitted dose curve at least 0.9, where 1 is the maximum)
Method in brief: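 Transient transfection of human HepG2 with multiple GAL4-UAS reporter constructs; 24 h compound exposure; total RNA isolated, reverse-transcribed, PCR-amplified, 6-FAM labelled, HpaI-cut, resolved by capillary electrophoresis. Positive-direction fit versus DMSO.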

[20] = read-out: Matrix Metallopeptidase 1 (MMP1), MMP1 (gene 4312); test: BSK_BE3C_MMP1: BioMAP Diversity Plus: BE3C Assay for Matrix Metallopeptidase 1 (MMP1) Biomarker Activity (AID 2283024); details: primary human bronchial epithelial cells; actives raise or lower the signal
Method in brief: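 Human bronchial epithelial cells (BE3C system) exposed to compound for 24 h; MMP1 then quantified by ELISA. Activity was fitted in both directions relative to DMSO.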

Measured: AC50

E-selectin (Homo sapiens), sequence (P16581 whole entry, looked up): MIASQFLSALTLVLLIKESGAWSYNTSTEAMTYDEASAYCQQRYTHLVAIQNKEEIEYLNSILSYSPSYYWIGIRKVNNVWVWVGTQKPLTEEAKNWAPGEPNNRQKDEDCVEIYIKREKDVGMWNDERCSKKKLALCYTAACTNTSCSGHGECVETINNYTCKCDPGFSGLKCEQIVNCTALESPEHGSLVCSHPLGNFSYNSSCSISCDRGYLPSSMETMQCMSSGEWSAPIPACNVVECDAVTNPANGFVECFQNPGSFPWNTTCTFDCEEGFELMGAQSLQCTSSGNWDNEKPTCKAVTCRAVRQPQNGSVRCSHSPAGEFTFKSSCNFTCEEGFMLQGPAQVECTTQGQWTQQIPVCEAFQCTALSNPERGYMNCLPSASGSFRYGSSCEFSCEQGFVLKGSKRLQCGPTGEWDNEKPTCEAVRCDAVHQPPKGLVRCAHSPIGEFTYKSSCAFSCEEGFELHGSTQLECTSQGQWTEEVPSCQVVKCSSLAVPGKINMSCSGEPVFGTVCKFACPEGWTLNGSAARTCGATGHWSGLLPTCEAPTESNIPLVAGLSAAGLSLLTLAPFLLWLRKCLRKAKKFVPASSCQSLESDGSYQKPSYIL
human Retinoid X Receptor beta (RXRb), RXRB (gene 6257), sequence (P28702 whole entry, looked up, the tested form may be a part): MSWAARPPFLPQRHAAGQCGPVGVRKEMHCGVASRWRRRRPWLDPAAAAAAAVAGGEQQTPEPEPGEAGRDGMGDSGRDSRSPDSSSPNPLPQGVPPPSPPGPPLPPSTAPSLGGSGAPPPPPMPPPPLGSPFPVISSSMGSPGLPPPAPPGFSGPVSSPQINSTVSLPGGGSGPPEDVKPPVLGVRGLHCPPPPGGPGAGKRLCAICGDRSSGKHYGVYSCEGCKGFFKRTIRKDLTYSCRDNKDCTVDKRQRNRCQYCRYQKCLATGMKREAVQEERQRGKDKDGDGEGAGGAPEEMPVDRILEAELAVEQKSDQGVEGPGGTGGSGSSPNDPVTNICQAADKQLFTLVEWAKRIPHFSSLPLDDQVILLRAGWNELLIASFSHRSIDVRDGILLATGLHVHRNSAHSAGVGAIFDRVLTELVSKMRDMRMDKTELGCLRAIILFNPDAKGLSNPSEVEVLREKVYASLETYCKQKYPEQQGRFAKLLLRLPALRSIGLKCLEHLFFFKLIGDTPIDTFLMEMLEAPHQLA
human Vitamin D Receptor (VDR), VDR (gene 7421), sequence (P11473 whole entry, looked up, the tested form may be a part): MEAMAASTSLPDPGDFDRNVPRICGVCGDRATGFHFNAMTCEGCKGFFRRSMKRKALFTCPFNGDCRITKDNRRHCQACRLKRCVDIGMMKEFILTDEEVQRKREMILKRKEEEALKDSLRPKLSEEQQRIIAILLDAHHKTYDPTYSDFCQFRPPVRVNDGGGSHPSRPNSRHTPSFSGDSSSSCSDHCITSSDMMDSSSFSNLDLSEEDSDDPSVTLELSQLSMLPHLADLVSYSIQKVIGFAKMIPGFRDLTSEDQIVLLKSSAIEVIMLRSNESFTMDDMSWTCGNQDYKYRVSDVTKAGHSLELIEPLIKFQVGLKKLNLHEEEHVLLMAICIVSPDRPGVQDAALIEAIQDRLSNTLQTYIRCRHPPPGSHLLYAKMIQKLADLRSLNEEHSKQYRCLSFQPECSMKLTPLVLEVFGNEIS
human Thyroid Receptor alpha (THRa1), THRA (gene 7067), sequence (P10827 whole entry, looked up, the tested form may be a part): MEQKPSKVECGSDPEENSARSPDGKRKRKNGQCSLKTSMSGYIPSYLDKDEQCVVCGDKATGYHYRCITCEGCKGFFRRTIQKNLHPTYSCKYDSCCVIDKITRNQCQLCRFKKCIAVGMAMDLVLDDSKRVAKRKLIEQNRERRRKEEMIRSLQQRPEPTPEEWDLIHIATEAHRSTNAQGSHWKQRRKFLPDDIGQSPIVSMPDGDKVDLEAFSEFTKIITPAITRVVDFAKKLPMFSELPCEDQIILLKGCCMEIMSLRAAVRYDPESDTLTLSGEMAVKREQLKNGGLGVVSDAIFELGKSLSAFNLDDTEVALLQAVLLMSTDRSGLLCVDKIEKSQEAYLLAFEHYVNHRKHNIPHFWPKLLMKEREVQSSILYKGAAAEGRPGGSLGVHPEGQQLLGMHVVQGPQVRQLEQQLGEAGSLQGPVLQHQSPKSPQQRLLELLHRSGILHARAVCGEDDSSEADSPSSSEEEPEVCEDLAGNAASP
human RAR-related Orphan Receptor gamma (RORg), RORC (gene 6097), sequence (P51449 whole entry, looked up, the tested form may be a part): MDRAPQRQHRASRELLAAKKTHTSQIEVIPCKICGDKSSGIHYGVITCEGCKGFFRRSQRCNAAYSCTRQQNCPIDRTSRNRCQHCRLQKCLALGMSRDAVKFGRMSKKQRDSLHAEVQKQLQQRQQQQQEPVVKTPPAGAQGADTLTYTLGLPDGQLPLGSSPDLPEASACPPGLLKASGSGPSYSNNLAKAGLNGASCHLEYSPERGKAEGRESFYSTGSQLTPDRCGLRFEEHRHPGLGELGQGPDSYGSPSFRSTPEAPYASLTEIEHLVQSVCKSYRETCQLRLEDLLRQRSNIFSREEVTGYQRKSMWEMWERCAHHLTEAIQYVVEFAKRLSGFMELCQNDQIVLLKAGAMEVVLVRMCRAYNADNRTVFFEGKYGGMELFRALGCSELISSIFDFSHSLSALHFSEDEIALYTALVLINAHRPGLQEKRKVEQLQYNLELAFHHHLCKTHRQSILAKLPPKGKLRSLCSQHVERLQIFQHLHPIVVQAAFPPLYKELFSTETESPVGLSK
Retinoic acid receptor RXR-alpha (Homo sapiens), sequence (P19793 whole entry, looked up, the tested form may be a part): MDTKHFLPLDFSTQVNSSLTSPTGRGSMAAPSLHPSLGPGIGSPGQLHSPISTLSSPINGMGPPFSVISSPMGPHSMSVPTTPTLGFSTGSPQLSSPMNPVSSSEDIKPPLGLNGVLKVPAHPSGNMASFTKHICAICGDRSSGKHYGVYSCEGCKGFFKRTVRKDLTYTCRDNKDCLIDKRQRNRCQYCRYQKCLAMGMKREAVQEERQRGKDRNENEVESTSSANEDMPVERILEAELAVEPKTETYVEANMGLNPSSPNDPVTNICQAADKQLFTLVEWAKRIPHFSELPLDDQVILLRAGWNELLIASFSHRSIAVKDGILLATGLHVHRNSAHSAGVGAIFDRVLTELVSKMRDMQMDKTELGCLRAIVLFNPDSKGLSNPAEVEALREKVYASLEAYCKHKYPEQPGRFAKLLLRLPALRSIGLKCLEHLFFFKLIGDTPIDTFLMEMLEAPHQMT

CC[C@H](C)C(=O)O[C@H]1C[C@H](O)C=C2C=C[C@H](C)[C@H](CC[C@@H](O)C[C@@H](O)CC(=O)O)[C@H]21
not listed: [19] | [20]
inactive: all other assays above

O=S(=O)(O)CCC(F)(F)C(F)(F)C(F)(F)C(F)(F)C(F)(F)C(F)(F)F
not listed: [2] | [6] | [13] | [19] | [20]
inactive: all other assays above

CCc1ccc(O)c(C(C)(C)C)c1
inactive: [3] | [5] | [16] | [17]
active: [19] 39.9 µM | [2] 8.8 µM | [4] 33.3 µM | [7] 25 µM | [8] 30.9 µM | [9] 30.4 µM | [10] 36 µM | [12] 31.2 µM | [13] 39.3 µM | [14] 32 µM | [15] 32.8 µM | [18] 36.7 µM

CC(C)c1nnc2ccc(-c3ocnc3-c3cc(F)ccc3F)cn12
active: [6] 1 µM | [8] 0.833 µM | [9] 0.148 µM | [12] 0.61 µM | [20] 1.05 µM | [17] 0.451 µM
not listed: [1] | [3] | [10]
inactive: all other assays above

O=C1CN(N=Cc2ccc([N+](=O)[O-])o2)C(=O)N1
active: [2] 45.6 µM | [4] 9.86 µM
not listed: [1] | [6] | [10]
inactive: all other assays above

CCCCCCOC(=O)CC(CC(=O)OCCCCCC)(OC(=O)CCC)C(=O)OCCCCCC
not listed: [2] | [3] | [20]
inactive: all other assays above

Cn1c(=O)c2[nH]cnc2n(C)c1=O
not listed: [2] | [3] | [6] | [10] | [11]
inactive: all other assays above

OCCC(F)(F)C(F)(F)C(F)(F)C(F)(F)F
not listed: [2] | [6] | [13]
inactive: all other assays above
